Whole data set: some 33,000 sequences, median “E-score (-0.5 to 0.5)” near -0.035, cut for the highest 2% near 0.35. The list comes from a sample in which the highest values are over-represented; it also holds similar and randomly drawn sequences.
target: T1, Pdr3 (UniProt P33200); experiment: PBM E-score (8-mer binding enrichment) (E-score (-0.5 to 0.5)); higher = stronger / more preferred TF binding; conditions: protein concentration: 200 nM; construct: GST-full length
T1 sequence: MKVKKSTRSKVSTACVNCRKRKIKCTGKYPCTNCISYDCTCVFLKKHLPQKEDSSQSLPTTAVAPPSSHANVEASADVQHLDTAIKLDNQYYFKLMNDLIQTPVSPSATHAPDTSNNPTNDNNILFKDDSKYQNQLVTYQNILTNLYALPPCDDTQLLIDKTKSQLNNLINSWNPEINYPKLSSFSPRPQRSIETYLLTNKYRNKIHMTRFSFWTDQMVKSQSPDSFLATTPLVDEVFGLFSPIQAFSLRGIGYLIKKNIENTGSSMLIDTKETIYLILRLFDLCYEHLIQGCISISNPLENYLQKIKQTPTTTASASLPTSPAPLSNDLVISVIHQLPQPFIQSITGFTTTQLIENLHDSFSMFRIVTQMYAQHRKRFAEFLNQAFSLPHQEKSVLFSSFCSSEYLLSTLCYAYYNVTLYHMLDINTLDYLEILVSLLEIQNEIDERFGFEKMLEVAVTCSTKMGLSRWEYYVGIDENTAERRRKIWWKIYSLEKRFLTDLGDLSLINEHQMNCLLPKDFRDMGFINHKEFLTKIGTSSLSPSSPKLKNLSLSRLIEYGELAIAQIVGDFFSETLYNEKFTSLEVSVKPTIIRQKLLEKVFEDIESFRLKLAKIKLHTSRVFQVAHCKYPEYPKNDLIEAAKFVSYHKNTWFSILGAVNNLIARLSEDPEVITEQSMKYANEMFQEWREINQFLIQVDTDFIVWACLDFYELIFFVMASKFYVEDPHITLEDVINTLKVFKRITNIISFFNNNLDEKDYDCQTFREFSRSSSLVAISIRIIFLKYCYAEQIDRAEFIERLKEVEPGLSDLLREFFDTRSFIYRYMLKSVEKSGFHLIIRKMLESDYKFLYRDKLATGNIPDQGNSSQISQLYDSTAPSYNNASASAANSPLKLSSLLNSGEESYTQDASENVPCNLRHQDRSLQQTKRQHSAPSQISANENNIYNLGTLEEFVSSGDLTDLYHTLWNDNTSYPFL
Procedure: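 Universal 'all 10-mer' protein binding microarrays (Agilent AMADID 015681) probed with GST-tagged S. cerevisiae TFs (full-length or DBD) made by in vitro transcription/translation (PURExpress), about 100-200 nM. Bound TF was detected with fluorescent anti-GST. Each ungapped 8-mer (which stands for itself and its reverse complement) is scored by the PBM enrichment score (E-score), a modified Wilcoxon-Mann-Whitney statistic from -0.5 to +0.5, computed with the Universal PBM Analysis Suite. Scale: above 0.35 generally sequence-specific binding.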

Sequence | PBM E-score
CCCCCGGC | 0.037
AGATAGGC | -0.16
ACCGGGAG | 0.144
GCGCCCAC | -0.0118
ACACCTCT | -0.0108
GGGGATTA | 0.162
AACGGAGA | 0.243
GCGCGGTA | 0.28
ATTCGGAG | 0.2
ACAAGCAT | -0.0569
ACCGCGTA | 0.174
CGTGGAAA | 0.243
GCCGGATA | 0.368
ACATTCCC | 0.154
ACTCAACC | -0.035
AGTGTTCC | 0.301
GCCGGCTA | 0.248
CACGGAAA | 0.449
CGCGGCAC | 0.385
AACACGGA | 0.374
CCCGGGCC | 0.397
GCCGGCGC | 0.372
CGTAACAC | -0.0629
CAGCCACG | 0.145
AGCAAAAG | -0.336

Sequence | PBM E-score
AGGGTTCC | 0.249
AACCCGGG | 0.424
CCGGGTTA | 0.353
CTCACGGA | 0.325
CAGGGATA | -0.193
GCGCGGAC | 0.305
ACTTTGAA | -0.202
CACCAAAA | -0.054
GCGGCCGA | 0.222
AGTTGCAC | -0.136
ACGGACGG | 0.245
CCCGGACG | 0.223
CATCCGGA | 0.426
CCCGAAAA | 0.191
GTTGTGAA | -0.142
CAAGGAAG | -0.0209
CCCCCGGG | 0.364
AACACGGG | 0.116
AAGGAAAT | 0.00091
GATACGGA | 0.357
AGTGATCA | -0.0706
GAGCCGCA | 0.044
AGTTCCGA | 0.456
ATAAGCAG | -0.127
CTAGAAAG | -0.189

Sequence | PBM E-score
ACCCCGTA | 0.006
CTACCGGA | 0.335
ATCCGGAA | 0.464
CCGCGGCC | 0.459
GGACGGAA | 0.429
GGCGGTTA | 0.0539
CGTCGGAC | 0.252
ACTGCCCG | 0.179
AAGCGAAG | -0.0806
AACCACCC | -0.00213
CCCGGTGC | 0.215
ATCTTCCG | 0.376
GGCCGGCC | 0.326
AACTGTAC | -0.229
CCTCTAAC | -0.199
GCAACGTA | -0.192
CCGGATCG | 0.391
AGGAATAG | -0.072
TAGTCATA | -0.247
CTCATTCC | 0.356
AGCGGTAC | -0.0325
CCCCTTTC | 0.00738
CCCCCCGG | 0.132
CCTGGGAA | -0.0887
GAATCAGC | -0.124

Sequence | PBM E-score
AAGATTGA | -0.131
AGTTTGAT | 0.0669
TACGGAAA | 0.402
ATGACGGC | 0.141
TGGCGAAA | -0.0244
AAAAATGG | 0.0817
TCGGATCA | 0.303
CCGTTCCG | 0.477
CCGTTTTC | 0.202
GGCACCCC | -0.0993
CCGGCACC | 0.369
ACTCCGCG | 0.397
ACTCCAGT | -0.118
AGCTTAAG | -0.0452
CGGGGGCC | 0.142
CGGGGTAA | 0.267
AGCTCCGC | 0.287
CCAGCAAC | -0.00856
AGCGCGGG | 0.324
CGGAGCGA | 0.378
AATGCCGG | 0.308
GTCCCAAA | -0.154
GAGCCGGC | 0.324
ACGGGATA | 0.38
AAATTCCG | 0.418

Sequence | PBM E-score
GCTCCGCA | 0.178
CTCCGGAC | 0.382
CGTTCGAG | -0.0996
CACGGAGG | 0.26
CCCGTTCC | 0.347
GCGCCGAA | 0.241
GACTCGGA | 0.39
GGGGAACA | -0.00834
ATTTTCCC | 0.151
CCCTCGGA | 0.373
ATCCGGGG | 0.389
TCGGGACA | 0.167
ACAATGCA | 0.0617
GTCCCGCA | 0.229
CCGTCGGC | 0.285
CAGTTCCA | -0.0348
ACTAGCCG | 0.105
GATCGGTA | 0.146
CCGGGGTA | 0.341
AGCCCAAT | -0.194
AGTGCCTC | -0.229
ATCGCCGC | 0.166
CATTTCTC | 0.0391
CCGGACGC | 0.33
GCGGGAAA | 0.332

Sequence | PBM E-score
GGGCGGTA | 0.195
CGCCCGAA | 0.117
GTCCGCAA | 0.259
GTACTCGA | -0.0779
AACTCCGG | 0.416
CCGCGGGC | 0.484
CTTCGGAC | 0.283
ACGGGACC | 0.241
GACAAGGA | -0.0759
GAGCGGAA | 0.415
AGCCGTTG | 0.00388
CAAAAAAA | 0.211
GGACGGAC | 0.293
CATCTACC | 0.0434
AAATCCGC | 0.196
CAGCACAC | -0.275
CGGAATGA | 0.435
AAGGCATC | -0.216
ACCGGATA | 0.151
ACGTTCCT | 0.0124
GTTTCCGA | 0.429
ACGCGGAC | 0.229
AGTCGACC | 0.0168
TGGAAACA | -0.184
GAGAAAAA | 0.176

Sequence | PBM E-score
AATCGGTA | -0.0123
CAACTTTA | -0.0602
ATCCGGAT | 0.465
TCCCCGGA | 0.411
CAGATGCA | -0.278
ATCCGGCA | 0.255
CCCGGAAC | 0.467
CTTCGCGC | 0.274
GTAACGTA | -0.165
TCTCGTAA | -0.0824
CCGGCCTA | 0.184
ACATCCGT | 0.216
ATTCCGGG | 0.458
GATCTGCA | -0.0215
AAGCCCGC | 0.213
ACATTCCA | -0.0365
TCGCCACA | -0.00326
CAAACCGA | -0.0979
GCGGATTA | 0.204
CCGCGCGA | 0.303
ACGGATCC | 0.445
GGCCGGAC | 0.216
ACCTAAAG | -0.12

Source: the supplement of paper PMC3334620
